Assay results reported in PubChem BioAssay.
Active and inactive are the calls of the source.

Columns and labels:
Albumin (Bos taurus) = Albumin (Bos taurus) (UniProt P02769); assay: compounds binding labelled BSA control protein – biochemical, small-molecule microarray, Alexa647 label, 635/667 nm fluorescence, artefact control for SMM control protein annotation, profiling panel (AID 1118); conditions: BSA-A647 binding, fluorescence 635 nm, higher = more signal;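 further: score merges 667 nm emission intensity and signal-to-noise per printed compound spot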
Chain of Albumin (Bos taurus) (P02769 whole entry, looked up): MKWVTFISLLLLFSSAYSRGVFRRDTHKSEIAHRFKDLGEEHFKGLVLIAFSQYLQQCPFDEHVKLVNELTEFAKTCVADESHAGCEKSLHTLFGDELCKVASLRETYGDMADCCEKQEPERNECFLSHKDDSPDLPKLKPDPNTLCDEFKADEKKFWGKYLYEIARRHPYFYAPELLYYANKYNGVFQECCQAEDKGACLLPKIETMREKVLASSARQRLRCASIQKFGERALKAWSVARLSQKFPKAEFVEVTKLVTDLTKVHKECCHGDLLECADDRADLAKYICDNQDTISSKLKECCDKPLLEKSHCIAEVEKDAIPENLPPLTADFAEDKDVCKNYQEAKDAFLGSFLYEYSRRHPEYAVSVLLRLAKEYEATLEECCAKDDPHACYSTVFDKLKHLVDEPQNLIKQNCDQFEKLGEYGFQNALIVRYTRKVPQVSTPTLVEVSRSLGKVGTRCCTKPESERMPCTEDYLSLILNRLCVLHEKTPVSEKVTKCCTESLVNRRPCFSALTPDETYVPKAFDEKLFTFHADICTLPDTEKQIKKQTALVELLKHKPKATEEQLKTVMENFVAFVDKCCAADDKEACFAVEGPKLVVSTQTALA

[1] = probe aXIP binding to arrayed compounds – biochemical, NeuroSMM set, 635/667 nm fluorescence, primary screen (AID 1119); conditions: small-molecule microarray, higher = more signal, called active from +8 up or from −8 down;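 further: probe is the protein aXip251-270 applied at 1 µg/mL to compound-printed slides; binding of probe to printed compounds measured as 667 nm fluorescence plus signal to noise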
[2] = probe aNOTCH3 binding on compound microarray – biochemical, small-molecule microarray, 635/667 nm fluorescence, primary screen (AID 1120); conditions: higher = more signal;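 further: probe is a biotin-tagged antibody raised against NOTCH3 rather than NOTCH3 protein; score merges spot fluorescence near 667 nm with spot signal to noise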
[3] = probe aNOTCH2 binding on compound microarray – biochemical, small-molecule microarray, 635/667 nm fluorescence, primary screen (AID 1121); conditions: higher = more signal;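 further: score merges feature fluorescence read at 667 nm with its signal to noise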
[4] = target: Carbonic anhydrase 2 (Homo sapiens) (UniProt P00918); assay: compounds binding carbonic anhydrase 2 – biochemical, small-molecule microarray, Alexa647-labelled CAII, profiling panel (AID 1122); conditions: CAII-A647 binding fluorescence, higher = more signal
[5] = COS7 lysate on small-molecule microarray, probe aHis, 635 nm (AID 1123); conditions: COS7 cell lysate, fluorescence, higher = more signal;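 further: z-score combines 667nm fluorescence intensity with signal-to-noise per printed compound spot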
[6] = probe aLAP1 signal on lysate-treated microarray – cell lysate, small-molecule microarray, COS7 lysate, primary screen (AID 1124); conditions: probe aLAP1, fluorescence, higher = more signal;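 further: lysate comes from COS7 cells expressing LAP1 and is applied at 0.3 µg/mL; score merges spot fluorescence near 667 nm with signal-to-noise over triplicate slides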
Sam68 (KHDRBS1) = assay: compounds binding KHDRBS1 protein – biochemical, small-molecule microarray, 635 nm fluorescence, primary screen (AID 1125); conditions: higher = more signal;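 further: score merges 667 nm channel intensity with signal to noise over triplicate slides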
[7] = tested on: Chordin-like protein 2 (CHRDL2); assay: compounds binding chordin-like 2 – biochemical, small-molecule microarray, 635 nm fluorescence, primary screen (AID 1126); conditions: fluorescence 635 nm, higher = more signal;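 further: printed compound slides probed with Chrdl2 protein at 4 µg/mL for 1 h at 4 C; score merges 667 nm emission intensity with signal to noise over three replicate slides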
[8] = target: Concanavalin-A (Canavalia ensiformis) (UniProt P02866); assay: compounds binding concanavalin A lectin – biochemical, small-molecule microarray, Alexa647 label, 635 nm, artefact control for SMM control protein annotation, primary screen (AID 1127); conditions: ConA-A647 binding fluorescence, higher = more signal;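 further: z combines 667 nm emission intensity with signal-to-noise across three replicate slides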
Chain of Concanavalin-A (Canavalia ensiformis) (P02866 whole entry, looked up): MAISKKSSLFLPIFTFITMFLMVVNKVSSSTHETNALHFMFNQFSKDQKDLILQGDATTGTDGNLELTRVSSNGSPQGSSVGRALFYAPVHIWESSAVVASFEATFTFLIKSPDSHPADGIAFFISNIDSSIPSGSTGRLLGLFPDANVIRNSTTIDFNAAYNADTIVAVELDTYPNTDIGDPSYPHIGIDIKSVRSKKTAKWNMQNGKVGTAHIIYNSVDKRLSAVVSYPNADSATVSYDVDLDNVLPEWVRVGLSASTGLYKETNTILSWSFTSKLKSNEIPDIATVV

[9] = compounds binding Alexa647 anti-His antibody – biochemical, small-molecule microarray, 635 nm fluorescence, artefact control for SMM control protein annotation, primary screen (AID 1128); conditions: higher = more signal;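 further: score merges feature fluorescence with signal-to-noise for each printed compound spot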
[10] = tested on: Human papillomavirus type 1a E7 protein (residues 1-88); assay: HPV1a E7 small-molecule binders, primary screen, biochemical, small-molecule microarray, residues 1-88, 635 nm (AID 1129); conditions: small-molecule microarray binding, fluorescence 635 nm; higher = more signal
[11] = target: Focal adhesion kinase 1 (Homo sapiens) (UniProt Q05397); assay: PTK2 protein binding on printed compound slides – biochemical, small-molecule microarray, 635/667 nm fluorescence, BSA, DTT, primary screen (AID 1130); conditions: 635 nm fluorescence, higher = more signal;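 further: composite of spot emission at 667 nm and signal to noise over triplicate slides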
Chain of Focal adhesion kinase 1 (Homo sapiens) (Q05397 whole entry, looked up): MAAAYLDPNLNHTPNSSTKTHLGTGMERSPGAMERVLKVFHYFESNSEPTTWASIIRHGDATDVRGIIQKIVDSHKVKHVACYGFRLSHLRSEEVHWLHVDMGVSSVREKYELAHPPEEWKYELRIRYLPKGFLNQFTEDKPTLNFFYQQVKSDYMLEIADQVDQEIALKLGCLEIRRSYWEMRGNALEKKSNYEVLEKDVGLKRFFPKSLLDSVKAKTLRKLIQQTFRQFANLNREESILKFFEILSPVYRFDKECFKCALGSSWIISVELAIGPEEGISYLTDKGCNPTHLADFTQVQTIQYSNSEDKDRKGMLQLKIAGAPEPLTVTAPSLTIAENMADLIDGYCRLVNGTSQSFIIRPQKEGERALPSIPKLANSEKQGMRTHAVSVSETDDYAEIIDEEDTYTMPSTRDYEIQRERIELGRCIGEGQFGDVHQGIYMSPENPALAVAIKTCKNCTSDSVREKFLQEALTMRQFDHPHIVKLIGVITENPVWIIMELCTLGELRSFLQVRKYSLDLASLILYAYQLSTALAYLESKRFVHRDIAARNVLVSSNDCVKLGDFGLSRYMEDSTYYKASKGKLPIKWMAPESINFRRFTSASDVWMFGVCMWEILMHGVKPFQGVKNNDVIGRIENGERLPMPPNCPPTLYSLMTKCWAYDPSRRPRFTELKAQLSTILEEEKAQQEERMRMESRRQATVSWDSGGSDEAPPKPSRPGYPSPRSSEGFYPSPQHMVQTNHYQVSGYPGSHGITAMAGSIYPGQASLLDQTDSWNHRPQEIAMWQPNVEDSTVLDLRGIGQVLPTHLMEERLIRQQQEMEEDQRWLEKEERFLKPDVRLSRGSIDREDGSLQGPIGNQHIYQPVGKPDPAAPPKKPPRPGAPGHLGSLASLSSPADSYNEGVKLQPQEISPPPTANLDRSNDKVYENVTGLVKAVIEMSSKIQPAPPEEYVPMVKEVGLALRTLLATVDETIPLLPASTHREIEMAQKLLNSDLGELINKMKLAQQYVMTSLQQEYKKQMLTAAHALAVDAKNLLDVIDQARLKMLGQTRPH

[12] = tested on: Fibrinogen (Alexa647-labelled); assay: Alexa647-fibrinogen binding to printed small molecules – biochemical, small-molecule microarray, 635/667 nm fluorescence, artefact control for SMM control-protein annotation, profiling panel (AID 1131); conditions: fibrinogen-A647 binding fluorescence, higher = more signal;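 further: z-score merges 667 nm fluorescence with per-spot signal-to-noise over triplicate slides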
[13] = target: Follistatin (Homo sapiens) (UniProt P19883); assay: FST protein binding to printed compounds – biochemical, small-molecule microarray, 635/667 nm fluorescence, primary screen (AID 1132); conditions: 635 nm fluorescence, higher = more signal
Chain of Follistatin (Homo sapiens) (P19883 whole entry, looked up): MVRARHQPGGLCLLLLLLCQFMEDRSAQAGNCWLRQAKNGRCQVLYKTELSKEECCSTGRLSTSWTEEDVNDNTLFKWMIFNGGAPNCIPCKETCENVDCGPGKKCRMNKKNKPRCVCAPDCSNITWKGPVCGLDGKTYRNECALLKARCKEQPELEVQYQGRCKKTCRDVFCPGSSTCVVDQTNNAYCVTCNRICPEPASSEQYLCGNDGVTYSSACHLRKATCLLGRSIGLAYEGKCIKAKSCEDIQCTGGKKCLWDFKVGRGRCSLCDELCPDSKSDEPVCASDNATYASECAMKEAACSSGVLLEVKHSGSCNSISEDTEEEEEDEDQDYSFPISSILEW

[14] = target: Fibroblast growth factor 2 (Homo sapiens) (UniProt P09038); assay: basic fibroblast growth factor binding to printed compounds – biochemical, small-molecule microarray, 635/667 nm fluorescence, primary screen (AID 1133); conditions: FGF2, fluorescence 635/667, higher = more signal
Chain of Fibroblast growth factor 2 (Homo sapiens) (P09038 whole entry, looked up): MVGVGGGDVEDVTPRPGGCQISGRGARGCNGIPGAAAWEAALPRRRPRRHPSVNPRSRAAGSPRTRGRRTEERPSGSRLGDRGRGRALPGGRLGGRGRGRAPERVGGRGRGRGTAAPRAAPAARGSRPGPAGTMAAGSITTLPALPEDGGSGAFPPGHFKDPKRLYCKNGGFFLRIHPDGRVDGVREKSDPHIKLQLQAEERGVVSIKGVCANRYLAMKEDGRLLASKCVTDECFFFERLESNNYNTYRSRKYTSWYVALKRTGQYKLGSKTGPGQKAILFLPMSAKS

[15] = JC-1 mitochondrial potential readout, lung cancer cells – cell-based, A549, JC-1 fluorescence, basal, 24 h, 100 nL, profiling panel (AID 1138); conditions: higher = more signal;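 further: A549 lung adenocarcinoma cells under basal conditions with no added stimulus; test concentration not given here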
Lefty1 = Lefty1 protein binding to printed compounds – biochemical, small-molecule microarray, 635/667 nm fluorescence, primary screen (AID 1139); conditions: fluorescence 635/667, higher = more signal
[16] = tested on: wheat germ agglutinin (Triticum aestivum), Alexa647-labelled; assay: Alexa647-WGA lectin binding to printed small molecules – biochemical, small-molecule microarray, 635/667 nm fluorescence, artefact control for SMM control-protein annotation, profiling panel (AID 1140); conditions: WGA-A647 binding, 635 nm fluorescence, higher = more signal;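 further: score merges 667 nm feature emission with signal to noise over triplicate slides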
[17] = target: Luciferin 4-monooxygenase (Photinus pyralis) (UniProt P08659); assay: inhibition of purified Photinus pyralis luciferase – biochemical, luminescence, purified enzyme, 2006 set, primary screen (AID 1141); conditions: purified firefly luciferase, SteadyGlo luminescence, 30 min; higher = more signal, called active from +8 up or from −8 down;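 further: cell-free assay with purified firefly luciferase at 100 ng per well in PBS; test concentration not given here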
Chain of Luciferin 4-monooxygenase (Photinus pyralis) (P08659 whole entry, looked up): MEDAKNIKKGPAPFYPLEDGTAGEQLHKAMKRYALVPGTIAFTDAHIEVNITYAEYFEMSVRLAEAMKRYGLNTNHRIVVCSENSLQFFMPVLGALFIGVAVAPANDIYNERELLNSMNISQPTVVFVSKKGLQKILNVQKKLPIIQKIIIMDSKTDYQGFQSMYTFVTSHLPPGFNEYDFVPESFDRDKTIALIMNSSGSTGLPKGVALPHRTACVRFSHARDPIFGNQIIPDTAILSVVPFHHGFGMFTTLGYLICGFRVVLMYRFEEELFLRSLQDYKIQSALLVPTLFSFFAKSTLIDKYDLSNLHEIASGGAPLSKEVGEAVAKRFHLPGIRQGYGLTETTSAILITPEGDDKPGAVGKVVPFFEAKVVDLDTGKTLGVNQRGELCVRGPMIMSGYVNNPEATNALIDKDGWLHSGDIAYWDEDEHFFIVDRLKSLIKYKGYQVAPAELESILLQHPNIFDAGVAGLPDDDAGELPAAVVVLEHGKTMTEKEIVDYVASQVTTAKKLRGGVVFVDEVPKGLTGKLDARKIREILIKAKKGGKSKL

| Compound | composite z-score (Albumin (Bos taurus)) | composite Z-score [1] | composite z-score [2] | composite z-score [3] | composite z-score [4] | composite z-score [5] | composite z-score [6] | composite z-score (Sam68 (KHDRBS1)) | composite z-score [7] | composite z-score [8] | composite z-score [9] | composite z-score [10] | composite z-score [11] | composite z-score [12] | composite z-score [13] | composite z-score [14] | z-score [15] | composite z-score (Lefty1) | composite z-score [16] | z-score [17] |
| --- | --- | --- | --- | --- | --- | --- | --- | --- | --- | --- | --- | --- | --- | --- | --- | --- | --- | --- | --- | --- |
| CCCCN1CC=CC23O[C@@H]4/C=C\CCC(C)OC(=O)C4[C@H]2C(=O)N(C(CO)C(C)C)[C@@H]3C1=O (stereo not given in full) | 0.751 | 0.443 (inactive) | -0.126 | -0.12 | 0.815 | -0.407 | 1.13 | -0.468 | 0.212 | -0.409 | -0.0545 | -0.205 | -0.35 | -0.188 | 0.508 | 0.149 | -0.0444 | 0.774 | -0.0541 | 0.323 (inactive) |
| CN1C(=O)C2C=CC(C(O)c3ccccn3)N(N(c3ccccc3)c3ccccc3)C2C1=O (stereo not given) | 0.206 | 1.31 (inactive) | -0.004 | -0.0166 | 0.822 | -0.123 | 1.04 | -0.349 | 0.227 | 0.291 | 0.375 | 0.669 | 0.0673 | 0.66 | 0.82 | 0.397 | 0.613 | 0.0714 | 0.747 | -0.009 (inactive) |
| COc1cccc(/C=C/C=O)c1 | 0.865 | -0.245 (inactive) | 0.147 | 0.142 | -0.124 | 0.155 | -0.12 | -0.146 | 0.552 | -0.52 | 0.0592 | 0.203 | -0.0159 | -1.77 | 0.261 | 0.316 | 1.47 | -0.0262 | 0.205 | -1.36 (inactive) |
| COC(=O)C(CC#Cc1ccc2c(c1)[C@]1(C(=O)N2)[C@H](c2ccccc2OCCO)N2[C@H](c3ccccc3)[C@H](c3ccccc3)OC(=O)[C@H]2[C@@H]1C(=O)NC[C@H](O)c1ccccc1)C(=O)OC | 0.42 | 0.231 (inactive) | -0.19 | 0.0537 | 0.544 | 1.83 | 0.445 | 0.947 | 0.285 | 1.12 | 1.42 | 1.23 | 3.08 | 0.427 | 0.597 | 1.06 | -0.789 | 0.697 | 1.14 | -0.832 (inactive) |
| [N-]=[N+]=NCc1ccccc1C[C@@]1(C(=O)NCc2ccccc2)N=C(c2ccc(OCCCO)cc2)O[C@@H]1c1ccccc1N=[N+]=[N-] | 0.428 | -0.126 (inactive) | -0.102 | -0.0527 | 0.301 | -0.0255 | 0.472 | 1.06 | -1.06 | 0.725 | 1.64 | 1.18 | 0.0861 | 0.948 | 0.557 | -0.58 | 1.12 | -0.324 | 1.15 | -6.99 (inactive) |
| CCCCO[C@H]1C[C@H]2C(I)=C[C@@H]1C(=O)[C@]21CO1 | -0.369 | -0.014 (inactive) | -0.0311 | -0.25 | -0.302 | -0.196 | -0.287 | -0.414 | 0.377 | 0.267 | 1.74 | -0.522 | 0.047 | -0.886 | 0.145 | 0.129 | 0.258 | 0.351 | -0.164 | 0.274 (inactive) |
| COCCOC(=O)N1C(=O)[C@@]2(c3cc(C#CC4=CCCCC4)ccc31)[C@H](c1ccc(OCCO)cc1)N1[C@H](c3ccccc3)[C@H](c3ccccc3)OC(=O)[C@H]1[C@@H]2C(=O)NC[C@H](O)c1ccccc1 | -0.298 | 0.193 (inactive) | 0.164 | 0.0629 | 0.326 | 1.22 | 0.875 | 1.31 | 1.41 | 1.12 | 0.392 | 1.16 | 0.499 | 0.295 | 1.48 | 1.82 | -1.4 | 1.65 | -0.127 | -2.06 (inactive) |
| CCCCC=C[C@@H](NC(=O)c1ccc(-c2ccccc2)cc1)c1ccccc1 | 0.43 | 0.516 (inactive) | 0.112 | 0.0065 | 0.641 | 1.08 | 1.01 | 1.07 | -0.309 | 0.933 | 0.512 | 1.19 | 0.416 | 0.413 | -0.107 | -0.0601 | -0.428 | -0.217 | 0.535 | 2.01 (inactive) |
| COC(=O)[C@@]1(Cc2ccc(F)cc2)[C@H]2c3cc(C(=O)N(C)C)n(CCc4ccc(O)c(OC)c4)c3C[C@H]2CN1C(=O)c1ccccc1 | 0.24 | -0.399 (inactive) | 0.842 | 1.02 | 0.25 | 0.694 | 0.311 | 0.326 | 0.497 | -0.0415 | 0.339 | 0.923 | 0.0947 | 0.886 | 0.472 | 0.741 | 0.345 | -0.244 | 0.312 | 0.215 (inactive) |
| C=CCC(OC(C)=O)[C@@H]1[C@@H](N(Cc2ccc(-c3cccc(C(F)(F)F)c3)o2)C(=O)c2ccc(-c3ccccc3)cc2)c2cc(OCCCO)ccc2N1C(=O)c1ccc2ccccc2n1 (stereo not given in full) | -0.267 | -0.219 (inactive) | -0.0077 | 0.357 | -0.232 | 0.266 | -0.154 | -0.734 | 0.198 | -0.458 | 0.445 | -0.507 | 0.0509 | 0.401 | 0.772 | -0.0036 | 0.404 | 0.149 | -0.0763 | 0.141 (inactive) |
| COCCCNC(=O)[C@]1(CCS(=O)(=O)c2ccccc2)N=C(c2ccc(OCCCO)cc2)O[C@@H]1c1ccccc1CN=[N+]=[N-] | 1.05 | 0.0933 (inactive) | 0.271 | 0.228 | 0.735 | 2.79 | 0.295 | 1.3 | -0.79 | 1.24 | 3.31 | 1.25 | 1.44 | 0.986 | 1.32 | 0.803 | 0.705 | 0.144 | 1.45 | -0.842 (inactive) |
